Here are results for 97 compounds from PubChem BioAssay AID1789 (The Scripps Research Institute Molecular Screening Center, 2009).

Molecules are shown by their SMILES. Among all 290,000 compounds or so, about 2,700 (0.93%) were called active.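 The calls were made as follows: active = inhibition above the screen-wide mean plus 3 SD, computed separately per campaign (cut at about 16% in these data); inactive = the rest.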 The full list was thinned out, with actives kept by preference. Square brackets hold non-standard residues; d marks the D form. Peptide text beside a SMILES is read from it. * marks the point of attachment. PhAc = O=C(Cc1ccccc1)*

The test system of the assay is Heat shock protein HSP 90 (rabbit reticulocyte lysate; luciferase refolding). As to the kind of experiment: HSP90 inhibitors, primary screen, cell lysate, luminescence (AID 1789).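 Also: 0% = DMSO wells and 100% = 60 µM geldanamycin wells; inhibitors lower the luminescence because luciferase stays unfolded.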 The note with it: 3 h, at 5.6 µM, stronger effect = higher value.
As to `COc1ccc(NC(=O)NN2CCN(C)CC2)c(OC)c1`, the inhibition (in general, the change of the read-out against control, counted positive when it falls) is -1.29% (inactive).
Take `COc1ccc(/C(C)=N\NC(=O)c2ccc(-c3ccccc3)cc2)c(F)c1`: the inhibition is -2.33% (inactive).
The same measure for `O=C(NCc1cccnc1)c1ccccc1NC(=O)c1c(F)cccc1F`: -0.75% (inactive).
The same measure for `COc1ccc(Nc2ncnc3ccc(Br)cc23)c(OC)c1`: 35.7% (active); for `CC(C)Sc1ncnc2c1cnn2-c1ccccc1`: -2.09% (inactive); for `Cc1ccc(C(=O)Nc2ccc(C)c(S(=O)(=O)N(C)C)c2)s1`: 0.01% (inactive).
The same measure for `COC(=O)c1cccnc1NC(=S)NC(C)C`: -2.4% (inactive); for `COc1cc(C(=O)NN(CCC#N)C2=NS(=O)(=O)c3ccccc32)cc(OC)c1OC`: 26.7% (active); for `CCSc1nnc(SCC(=O)NNC(=O)c2ccccc2F)s1`: -3.94% (inactive).
On to `CN(CC1CCCN(CCc2cccc(C(F)(F)F)c2)C1)C(=O)c1ccc2nc[nH]c2c1` (configuration not stated), for which the inhibition was -5.74% (inactive).
The same measure for `Cc1nn(Cc2ccccc2)c(Cl)c1C(=O)OC1CCOC1=O` (configuration not stated): -0.01% (inactive); for `CC(C)c1ccc(C(=O)OC2CCOC2=O)cc1` (configuration not stated): 3.27% (inactive).
Take `COc1cccc(OCCOc2cccc(/C=N/n3cnnc3)c2)c1`: the inhibition is 10.3% (inactive).
The same measure for `Cc1nc(COc2cc3oc(=O)cc(C)c3cc2Cl)cs1`: 1.76% (inactive); for `O=c1oc(-c2ccccc2NS(=O)(=O)c2ccc(Cl)cc2)nc2ccccc12`: 0.82% (inactive); for `O=Cc1c(Nc2ccccc2Cl)nc2ccccn2c1=O`: 0.05% (inactive).
On to `COc1ccc(/C=N/Nc2nc(-c3ccc(C)cc3)c(C#N)c(=O)[nH]2)cc1`, for which the inhibition is -6.02% (inactive).
The same measure for `CCCCCCC(=O)Nc1nc(C)c(-c2csc(Nc3cccc(OC)c3)n2)s1`: 0.02% (inactive); for `CCCN1C2CCCC1CC(NC(=O)NC13CC4CC(CC(C4)C1)C3)C2` (configuration not stated): 2.81% (inactive); for `COCCN(C(=O)CCC(=O)Nc1nccs1)C(C(=O)NCCC(C)C)c1ccc(F)cc1` (configuration not stated): 2.45% (inactive).
As to `Brc1ccc2nc(N3CCCC3)sc2c1`, the inhibition is 7.29% (inactive).
The same measure for `COC(=O)c1ccccc1NC(=O)CSc1n[nH]c(-c2ccncc2)n1`: -0.92% (inactive).
With `CCOC(=O)C(C)Sc1nc2ccccc2c(=O)n1CC1CCCCC1` (configuration not stated), the inhibition was 2.53% (inactive).
As for `CCc1ccccc1NC(=O)[C@@H]1CCC(=O)N1C1OC(=O)c2c1ccc(OC)c2OC` (some centres not stated), the inhibition was -1.1% (inactive).
For the compound `CCCCCc1ccc(-c2ccc(OCC)cc2)nc1`, the inhibition is 0.91% (inactive).
Turning to `Cc1cc(C(=O)COC(=O)C2CC2)c(C)n1-c1ccc(F)cc1`, the inhibition was 84.2% (active).
In the case of `COc1cc(C2C(C(=O)OCCC#N)=C(C)NC3=C2S(=O)(=O)c2ccccc23)cc(OC)c1OC` (configuration not stated), the inhibition was 3.37% (inactive).
Regarding `Cc1cc(N/C=C\C(=O)c2ccc(Cl)c(Cl)c2)no1`, the inhibition is -0.49% (inactive).
On to `Cc1nc2cc(NC(=O)Nc3cccc(F)c3)ccc2n1C`, for which the inhibition was 42.2% (active).
Take `COc1ccc(NC(=S)N2N=CCC2c2ccccc2)cc1` (configuration not stated): the inhibition was 16.8% (active).
As for `Cc1cc(C2=NNC(=Nc3ccc(S(=O)(=O)N4CCOCC4)cc3)SC2)c(C)n1CC1CCCO1` (configuration not stated), the inhibition is 1.56% (inactive).
The same measure for `O=C(O)c1ccc(N/N=C/c2ccc3ncccc3c2)cc1`: 16.2% (active); for `COc1cc(C(=O)OCC(=O)NC(C)CCc2ccccc2)cc(OC)c1OC` (configuration not stated): 0.2% (inactive); for `Cc1cccc(C(=O)N2CCCC(Nc3ccc(C(C)C)cc3)C2)n1` (configuration not stated): 2.58% (inactive).
Regarding `O=C(CCc1nc2ccccc2c(=O)[nH]1)OCC(=O)c1cccc(Cl)c1`, the inhibition was -0.45% (inactive).
The value for `CCOC(=O)CSc1nc2ccc(C)cc2n2cnnc12` was -0.11% (inactive); that for `O=C(CSC(=S)N1CCOCC1)c1ccccc1` was 34.1% (active); that for `CS(=O)(=O)N1CCN(C(=O)Cc2ccccc2)CC1` was -2.11% (inactive).
As to `Cc1ccc(-c2nnc(-c3ccc(NC(=O)c4cccs4)cc3)o2)cc1`, the inhibition is -1.94% (inactive).
In the case of `O=C(NC1CCCCC1)C1c2ccccc2C(=O)N1Cc1ccco1` (configuration not stated), the inhibition was -0.31% (inactive).
As for `COc1ccc(Cl)cc1C(=O)NCC#N`, the inhibition is -11.2% (inactive).
Consider `CC(CC(=O)Nc1ccc(F)cc1F)S(=O)(=O)c1ccc2c(c1)NC(=O)CO2` (configuration not stated), for which the inhibition is -2.21% (inactive).
The same measure for `CCOCCOC(=O)C1=C(C)NC(=O)NC1c1ccc2c(c1)OCO2` (configuration not stated): -3.33% (inactive).
For the compound `COc1cc(OC)c(C(=S)N2CCCC2)cc1OC`, the inhibition was -0.17% (inactive).
As to `CCOC(=O)N1CCN(C(=O)COCc2cc(-c3ccc4c(c3)OCO4)on2)CC1`, the inhibition was -2.54% (inactive).
On to `O=C(COc1ccc2ccc(=O)oc2c1)NCC(O)c1ccccc1` (configuration not stated), for which the inhibition is -3.81% (inactive).
For `Clc1cccc(N=C2NN=C(c3ccc4c(c3)OCCO4)CS2)c1`, the inhibition is 38.8% (active).
Turning to `COc1ccc(OCCCC(=O)NCCc2ccccc2)cc1`, the inhibition was -4.96% (inactive).
With `CC(C)C[C@@H](NC(=O)[C@H]1CCCN1C(=O)Cc1ccccc1)C(N)=O` (PhAc-[dP]-[dL]-NH2), the inhibition is -3.77% (inactive).
`COc1ccc(OCc2cccc(C(=O)N3CCCC3)c2)cc1`: the inhibition was 12.3% (inactive).
In the case of `COc1ccc(-n2nc(C(=O)NCC(=O)Nc3cccc(C)n3)c3ccccc3c2=O)cc1`, the inhibition was 0.84% (inactive).
The value for `CCc1ccc(Nc2ncc3c(n2)CC(c2ccco2)CC3=O)cc1` (configuration not stated) was 22% (active); that for `O=C(Nc1cccc(S(=O)(=O)Nc2ccc(Cl)cc2)c1)c1ccc2c(c1)OCCO2` was -6.31% (inactive); that for `C/C(=N\Nc1nncc2ccccc12)c1ccc(Cl)c([N+](=O)[O-])c1` was 3.18% (inactive).
As for `COc1ccccc1Cc1nc(-c2ccc(C)cc2)no1`, the inhibition was 3.61% (inactive).
The value for `COC(=O)c1sc(NC(=O)c2ccc(OC)cc2OC)nc1C` was 36.3% (active); that for `O=C(O)CCC(=O)Nc1ccc(OCC2CCCO2)cc1` (configuration not stated) was 1.1% (inactive).
In the case of `O=C(Nc1nc2ccccc2s1)c1ccc2c(c1)OCO2`, the inhibition is 21.8% (active).
Regarding `COc1ccc(Cc2cc(-c3ccc(F)cc3)n[nH]c2=O)cc1`, the inhibition is -1.15% (inactive).
As to `CCOc1ccc(OCc2cccc(C(=O)N(CC)CC)c2)cc1`, the inhibition was 19.7% (active).
As to `CCOc1ccc(-n2c(SCC(N)=O)nnc2-c2ccco2)cc1`, the inhibition was 7.02% (inactive).
Regarding `CC(NC(=O)c1ccco1)c1ccc2c(c1)OCO2` (configuration not stated), the inhibition is -2.76% (inactive).
Consider `CCCc1nc2ccccc2c(C(=O)OCC(=O)c2ccc3c(c2)NC(=O)CO3)c1CC`, for which the inhibition is 10.5% (inactive).
For `O=C(Nc1ccccc1Cl)NC1(C(=O)N2CCOCC2)CCCCC1`, the inhibition is 0.58% (inactive).
As to `COCc1nnc(NC(=O)c2ccc3c(c2)OCO3)s1`, the inhibition was -2.47% (inactive).
`CC(NCC(=O)Nc1cc(Cl)cc(Cl)c1)c1ccccc1` (configuration not stated): the inhibition is 10.2% (inactive).
In the case of `O=C(NC1=NCCS1)[C@H](Cc1ccccc1)N1C(=O)c2ccccc2C1=O`, the inhibition is 3.87% (inactive).
The value for `Cc1ccc(-n2c(SCC(=O)Nc3ncc(Cl)cc3Cl)nc3ccccc32)cc1` was 19.5% (active); that for `Cc1cc(=O)oc2cc(OC(C)C(=O)NCCc3ccc(S(N)(=O)=O)cc3)ccc12` (configuration not stated) was -1.68% (inactive).
The value for `COc1cc(/C=N/NC(=O)c2cc(C)n(-c3ccc(F)cc3)c2C)cc(OC)c1O` was 6.31% (inactive).
Turning to `CCCCOCCCNC(=O)c1ccccc1OCC`, the inhibition was 29.5% (active).
Consider `CN(C)c1ccc(C2N(C)C(=O)c3ccccc3N2C)cc1` (configuration not stated), for which the inhibition was 4.78% (inactive).
In the case of `O=C(Cc1ccccc1)Nc1ccc(C(=O)Nc2ccccc2C(=O)O)cc1`, the inhibition is 2.96% (inactive).
In the case of `CC(=O)Nc1nc(C)c(-c2csc(Nc3ccc(S(N)(=O)=O)cc3)n2)s1`, the inhibition is -0.54% (inactive).
Consider `C/C(=N/NC(=O)c1ccc(Br)o1)c1ccc(C)o1`, for which the inhibition was 1.47% (inactive).
For the compound `O=C(CN1C(=O)COc2ccc(Cl)cc21)N1CCOCC1`, the inhibition is 4.17% (inactive).
As to `COc1ccc(Cc2nnc(NC(=O)c3ccc(OC)cc3OC)s2)cc1`, the inhibition was -0.32% (inactive).
In the case of `CCOC(=O)C1CCN(Cc2c(C(=O)N3CCOCC3)nc3c(C)cccn23)CC1`, the inhibition is 13.2% (inactive).
Turning to `O=c1c2ccccc2nc(N/N=C/c2ccccc2)n1O`, the inhibition is -0.57% (inactive).
In the case of `CCC1(CC)NC(=O)N(Cc2nc3ccccc3s2)C1=O`, the inhibition was 1.16% (inactive).
For the compound `CCC(=O)Nc1nc(C)c(C(=O)Nc2cccc(Cl)c2)s1`, the inhibition is -0.01% (inactive).
The value for `Cc1n[nH]c(C)c1S(=O)(=O)N1CCCC(C(=O)Nc2ccc(Br)cc2)C1` (configuration not stated) was -0.76% (inactive); that for `CCC(=O)Nc1c(S(=O)(=O)c2ccccc2)c2nc3ccccc3nc2n1Cc1ccccc1` was 5.13% (inactive); that for `COc1ccccc1CNC(=O)[C@@H]1CCCN1C(=O)[C@@H]1Cc2ccccc2CN1C(=O)OC(C)(C)C` was 0.82% (inactive).
With `O=C(Cn1nc(C(=O)O)c2ccccc2c1=O)Nc1ccc(F)cc1`, the inhibition was 0.16% (inactive).
Turning to `CCCCCc1ccc(-c2ccc(C(=O)O)cc2)nc1`, the inhibition is 61.1% (active).
The value for `C=CCSc1nsc(NC(=O)Nc2cccc(C(C)=O)c2)n1` was -1.06% (inactive).
As for `Cc1cc(C)nc(N2CCC(C(=O)Nc3ccc4c(c3)OCCO4)CC2)n1`, the inhibition was 0.65% (inactive).
Turning to `CCOc1ccc(S(=O)(=O)N2CCCC(C(=O)N3CCC(C(N)=O)CC3)C2)cc1Cl` (configuration not stated), the inhibition is -3.03% (inactive).
The value for `COc1ccc(-n2c(C)cc(C(=O)CN3C(=O)NC4(CCc5ccccc54)C3=O)c2C)cc1` (configuration not stated) was 2.66% (inactive); that for `CCOC(=O)C1=C(c2ccccc2)NC(=S)NC1c1ccc(Cl)cc1` (configuration not stated) was 2.24% (inactive).
The same measure for `COCc1cc(=O)[nH]c2cc(NC(=O)C(F)(F)F)c(C)cc12`: 43.6% (active); for `Cc1ccc(NS(=O)(=O)c2ccc(C)c(NC(=O)COc3ccc4ccccc4c3)c2)c(C)c1`: 3.5% (inactive).
Consider `O=C(Cc1ccccc1)N1CCN(S(=O)(=O)c2ccc([N+](=O)[O-])cc2)CC1`, for which the inhibition was 20% (active).
Take `CCOc1ccc(OCc2ccc(C(=O)N(C)c3ccccc3)o2)cc1`: the inhibition was 23% (active).
For `O=C(Cc1ccsc1)N1CCN(S(=O)(=O)c2cc(C(F)(F)F)cc(C(F)(F)F)c2)CC1`, the inhibition was -2.85% (inactive).
In the case of `Cc1nc2ccc(C(=O)N(C)CC3CCCN(CCc4ccc(Cl)cc4)C3)cc2[nH]1` (configuration not stated), the inhibition was -8.86% (inactive).
